Results taken from PubChem BioAssay (Tox21).
Several values for one entry are separate records, joined by “and”; a condition that tells them apart may be missing. Equal entries are not always repeated. Results filed as inconclusive are left out. A call without a number means that no potency is given here. Some compounds were tested as several samples or in several runs, with calls that do not always agree. Activity calls are given as the source filed them. Unless noted, calls follow the shape of the dose curve; as a rule, active = well fitted curve in the direction sought with a large enough effect in the repeat runs; inconclusive = weak or mixed curves; inactive = no such curve, though single readings can be large; an effect the other way counts as inactive or inconclusive.

Tests used:
[1] = qHTS assay to identify small molecule antagonists of the estrogen receptor alpha (ER-alpha) signaling pathway using the BG1 cell line in the presence of 0.1 nM 17-beta-estradiol - cell viability counter screen (AID 1259241); also: nearly all actives have a fitted effect of over 40% in size; also: potency is read from the fitted curve at half-maximal effect
How it was run: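 VM7Luc4E2 cells (endogenous full-length ER-alpha, 4xERE-luciferase), cultured 5 days in charcoal-stripped serum, exposed to compounds with 0.1 nM 17beta-estradiol (final) for 22 hr at 37C. Viability read in same wells as live-cell protease fluorescence after 30 min.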

[2] = qHTS assay to identify small molecule antagonists of the androgen receptor (AR) signaling pathway using the MDA cell line in the presence of 0.5 nM R1881 - cell viability counter screen (AID 1259242); also: nearly all actives have a fitted effect of over 45% in size; also: potency is read from the fitted curve at half-maximal effect
How it was run: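 MDA-kb2 cells (human breast carcinoma, stably carrying MMTV-luciferase reporter) were exposed to compounds with 0.5 nM R1881 (final) for 16 hr at 37C, 0% CO2; viability then read as live-cell protease fluorescence (CellTiter-Fluor, 30 min) in the same wells.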

[3] = molecular target: Estrogen receptor (Homo sapiens) (UniProt P03372); assay: qHTS assay to identify small molecule antagonists of the estrogen receptor alpha (ER-alpha) signaling pathway using the BG1 cell line in the presence of 0.1 nM 17-beta-estradiol (AID 1259244); also: nearly all actives have a fitted effect of over 50% in size; also: potency is read from the fitted curve at half-maximal effect
How it was run: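 VM7Luc4E2 cells (endogenous full-length ER-alpha, stable 4xERE-luciferase) were grown 5 days in phenol red-free medium with charcoal-stripped FBS, then exposed 22 h at 37C to compounds plus 0.1 nM (final) 17beta-estradiol; ONE-Glo luminescence read-out.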

[4] = qHTS assay to identify small molecule phospholipidosis (PLD) inducers (AID 1259344; active = well fitted curve in the direction sought with a large enough effect; an effect the other way counts as inactive or inconclusive)
How it was run: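 Fluorescent phospholipid staining (LipidTOX Red) measured by automated microscopy in fixed HepG2 cells after 24 h treatment; nuclei counterstained with Hoechst 33342; amiodarone as reference inducer.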

[5] = qHTS assay to identify small molecule HDAC inhibitors (AID 1259364); also: nearly all actives have a fitted effect of over 45% in size; also: potency is read from the fitted curve at half-maximal effect
How it was run: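 Wild-type HCT-116 cells were plated overnight, exposed to compounds for 2 h at 37 °C, then given HDAC-Glo class I/II luminogenic reagent for 30 min at room temperature before luminescence was read.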

[6] = qHTS assay to identify small molecule HDAC inhibitors - cell viability counter screen (AID 1259365); also: nearly all actives have a fitted effect of over 50% in size; also: potency is read from the fitted curve at half-maximal effect
How it was run: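 Wild-type HCT-116 cells, 1,500/well, cultured overnight, then compound-treated 2 h at 37 C. Viability measured as ATP luminescence with CellTiter-Glo after 30 min at room temperature.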

[7] = qHTS assay to identify small molecule agonists of the sonic hedgehog signaling (Shh) pathway - cell viability counter screen (AID 1259366); also: nearly all actives have a fitted effect of over 50% in size; also: potency is read from the fitted curve at half-maximal effect
How it was run: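 NIH/3T3-derived Gli1-Luc reporter cells, 2,000 per well, received compound after 4 h and were treated about 23 h at 37C. Viability measured in the same wells by CellTiter-Fluor fluorescence after 1 h.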

[8] = qHTS assay to identify small molecule antagonists of the sonic hedgehog signaling (Shh) pathway - cell viability counter screen (AID 1259367); also: nearly all actives have a fitted effect of over 55% in size; also: potency is read from the fitted curve at half-maximal effect
How it was run: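 Using CellTiter-Fluor, viability of Gli1-Luc reporter 3T3 cells is read by fluorescence in the wells used for the Shh luciferase assay. Treatment lasts 23 hr with conditioned medium, then reagent 1 hr at 37C.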

[9] = qHTS assay to identify small molecule agonists of the sonic hedgehog signaling (Shh) pathway (AID 1259368; calls by dose curve; also: series mostly up to about 92 µM; nearly all actives have a fitted effect of over 15% in size)
How it was run: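 NIH/3T3-derived 3T3Gli1-Luc cells carrying a stably integrated Gli1 response element–firefly luciferase reporter were plated, left 4 hr at 37 C, then given compounds in DMSO for 24 hr. Luminescence was read 30 min after adding luciferase reagent.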

[10] = qHTS assay to identify small molecule antagonists of the sonic hedgehog signaling (Shh) pathway (AID 1259369; calls by dose curve; also: nearly all actives have a fitted effect of over 45% in size; also: potency is read from the fitted curve at half-maximal effect)
How it was run: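 NIH/3T3-derived 3T3Gli1-Luc cells with stably integrated Gli1-Luc reporter were preincubated 4hr at 37 C, then given compounds in DMSO plus Shh conditioned medium and incubated 24hr. Firefly luciferase luminescence read after 30min reagent at room temperature.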

[11] = qHTS assay to identify small molecule agonists of the androgen receptor (AR) signaling pathway in the presence of an antagonist - cell viability counter screen (AID 1259379); also: nearly all actives have a fitted effect of over 25% in size; also: potency is read from the fitted curve at half-maximal effect
How it was run: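 MDA-kb2 human breast carcinoma cells (stable MMTV-luciferase, AR/GR responsive) were seeded 3,000 cells/well, pre-incubated 5 hr at 37C without CO2, then given 3.0uM nilutamide and compounds at 15 concentrations for 16 hr. Viability was read by CellTiter-Fluor fluorescence.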

[12] = qHTS assay to identify small molecule agonists of the estrogen receptor beta (ER-beta) signaling pathway - cell viability counter screen (AID 1259380); also: nearly all actives have a fitted effect of over 30% in size; also: potency is read from the fitted curve at half-maximal effect
How it was run: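 ER-beta-UAS-bla HEK293T cells in medium with 2% charcoal-stripped FBS were preincubated 6 hr at 37C, dosed with compound in DMSO for 16 hr, then after the bla read, CellTiter-Glo was added for 30 min at room temperature; luminescence recorded.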

[13] = qHTS assay to identify small molecule antagonists of the estrogen receptor beta (ER-beta) signaling pathway - cell viability counter screen (AID 1259382); also: nearly all actives have a fitted effect of over 55% in size; also: potency is read from the fitted curve at half-maximal effect
How it was run: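 ER-beta-UAS-bla HEK293T cells (2,000/well, 2% charcoal-stripped FBS) were pre-incubated 6 hr at 37C, then given compound plus 1nM final 17-beta-estradiol for 16 hr. Viability was read in the same wells by CellTiter-Glo luminescence after 30 min at room temperature.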

[14] = molecular target: Estrogen receptor (Homo sapiens) (UniProt P03372); assay: qHTS assay to identify small molecule agonists of the estrogen receptor alpha (ER-alpha) signaling pathway in the presence of an antagonist (AID 1259383; calls by dose curve; also: top concentration of the series differs between compounds; nearly all actives have a fitted effect of over 15% in size)
How it was run: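 VM7Luc4E2 cells (endogenous full-length ER-alpha, 4×ERE-luciferase) were precultured 5 days in phenol red-free medium with 10% charcoal-stripped FBS, given 10.0nM ICI-182,780 (final), then treated with compounds at 15 concentrations for 22hr at 37C; luminescence read with ONE-Glo.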

[15] = qHTS assay to identify small molecule agonists or antagonists of the thyroid stimulating hormone receptor (TSHR) signaling pathway - wild type cell line counter screen (AID 1259384; calls by dose curve; also: potency is read from the fitted curve at half-maximal effect)
How it was run: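 Counter screen in untransfected Hek293: compounds (15-point titration, triplicate) plus phosphodiesterase inhibitor Ro20-1724 added after 18 h plating; 30 min RT. Intracellular cAMP via competitive d2/cryptate immunoassay, 1 h incubation.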

[16] = molecular target: Thyrotropin receptor (Homo sapiens) (UniProt P16473); assay: qHTS assay to identify small molecule antagonists of the thyroid stimulating hormone receptor (TSHR) signaling pathway (AID 1259385; calls by dose curve; also: nearly all actives have a fitted effect of over 20% in size; also: potency is read from the fitted curve at half-maximal effect)
How it was run: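 Antagonist mode: compound-treated TSHR-expressing HEK293 cells were stimulated with 1.5 ng/mL TSH (final) in presence of Ro20-1724 for 30 min at RT. HTRF cAMP detection after 1 h; each compound tested at 15 concentrations, triplicate.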

[17] = molecular target: Estrogen receptor beta (Homo sapiens) (UniProt Q92731); assay: qHTS assay to identify small molecule agonists of the estrogen receptor beta (ER-beta) signaling pathway (AID 1259377; active = well fitted activation curve with a large enough effect in the signal ratio in the repeat runs, not every such curve was filed as active; the % refers to the signal ratio)
How it was run: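 ER-beta-UAS-bla HEK293T cells in medium with 2% charcoal-stripped FBS were exposed to compounds for 16 h at 37C. Beta-lactamase reporter activity was read as fluorescence after 2 h with LiveBLAzer B/G FRET substrate at room temperature.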

[18] = molecular target: Estrogen receptor beta (Homo sapiens) (UniProt Q92731); assay: qHTS assay to identify small molecule antagonists of the estrogen receptor beta (ER-beta) signaling pathway (AID 1259378; active = well fitted inhibition curve with a large enough effect in the signal ratio in the repeat runs, not every such curve was filed as active; the % refers to the signal ratio)
How it was run: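 Antagonist mode: compounds added to beta-lactamase reporter HEK293T ER-beta-UAS cells stimulated with E2 (1nM final), 16 hr at 37C. LiveBLAzer B/G FRET substrate, 2 hours room temperature, fluorescence read-out.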

Sequence of Estrogen receptor (Homo sapiens) (P03372 whole entry, looked up): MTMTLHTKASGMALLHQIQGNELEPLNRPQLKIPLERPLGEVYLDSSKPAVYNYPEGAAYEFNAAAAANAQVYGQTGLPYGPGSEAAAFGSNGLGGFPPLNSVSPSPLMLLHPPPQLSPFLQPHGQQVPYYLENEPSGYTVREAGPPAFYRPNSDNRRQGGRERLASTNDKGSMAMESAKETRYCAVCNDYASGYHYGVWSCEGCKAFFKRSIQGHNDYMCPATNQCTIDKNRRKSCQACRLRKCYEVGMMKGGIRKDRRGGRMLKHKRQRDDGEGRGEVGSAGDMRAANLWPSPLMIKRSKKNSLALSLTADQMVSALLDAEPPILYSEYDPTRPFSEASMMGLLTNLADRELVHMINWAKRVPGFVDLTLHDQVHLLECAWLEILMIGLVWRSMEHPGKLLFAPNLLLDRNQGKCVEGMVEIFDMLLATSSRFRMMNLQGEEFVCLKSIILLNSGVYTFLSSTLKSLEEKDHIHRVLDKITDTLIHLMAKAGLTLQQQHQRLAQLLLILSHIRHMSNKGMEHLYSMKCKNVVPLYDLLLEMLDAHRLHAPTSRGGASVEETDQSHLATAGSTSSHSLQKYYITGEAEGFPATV
Sequence of Estrogen receptor beta (Homo sapiens) (Q92731 whole entry, looked up): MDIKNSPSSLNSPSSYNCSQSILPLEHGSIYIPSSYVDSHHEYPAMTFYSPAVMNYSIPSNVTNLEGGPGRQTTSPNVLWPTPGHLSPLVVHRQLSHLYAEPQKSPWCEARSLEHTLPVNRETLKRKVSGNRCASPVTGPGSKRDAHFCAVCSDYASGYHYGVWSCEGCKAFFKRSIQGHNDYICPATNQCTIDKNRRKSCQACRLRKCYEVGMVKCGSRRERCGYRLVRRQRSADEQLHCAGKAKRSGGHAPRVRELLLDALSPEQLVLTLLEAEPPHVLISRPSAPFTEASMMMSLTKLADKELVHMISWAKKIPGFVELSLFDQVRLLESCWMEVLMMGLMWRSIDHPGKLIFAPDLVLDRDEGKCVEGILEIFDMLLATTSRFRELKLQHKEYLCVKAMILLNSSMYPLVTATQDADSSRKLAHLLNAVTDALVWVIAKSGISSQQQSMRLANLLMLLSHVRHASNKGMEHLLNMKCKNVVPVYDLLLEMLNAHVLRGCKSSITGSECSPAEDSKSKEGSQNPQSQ
Sequence of Thyrotropin receptor (Homo sapiens) (P16473 whole entry, looked up): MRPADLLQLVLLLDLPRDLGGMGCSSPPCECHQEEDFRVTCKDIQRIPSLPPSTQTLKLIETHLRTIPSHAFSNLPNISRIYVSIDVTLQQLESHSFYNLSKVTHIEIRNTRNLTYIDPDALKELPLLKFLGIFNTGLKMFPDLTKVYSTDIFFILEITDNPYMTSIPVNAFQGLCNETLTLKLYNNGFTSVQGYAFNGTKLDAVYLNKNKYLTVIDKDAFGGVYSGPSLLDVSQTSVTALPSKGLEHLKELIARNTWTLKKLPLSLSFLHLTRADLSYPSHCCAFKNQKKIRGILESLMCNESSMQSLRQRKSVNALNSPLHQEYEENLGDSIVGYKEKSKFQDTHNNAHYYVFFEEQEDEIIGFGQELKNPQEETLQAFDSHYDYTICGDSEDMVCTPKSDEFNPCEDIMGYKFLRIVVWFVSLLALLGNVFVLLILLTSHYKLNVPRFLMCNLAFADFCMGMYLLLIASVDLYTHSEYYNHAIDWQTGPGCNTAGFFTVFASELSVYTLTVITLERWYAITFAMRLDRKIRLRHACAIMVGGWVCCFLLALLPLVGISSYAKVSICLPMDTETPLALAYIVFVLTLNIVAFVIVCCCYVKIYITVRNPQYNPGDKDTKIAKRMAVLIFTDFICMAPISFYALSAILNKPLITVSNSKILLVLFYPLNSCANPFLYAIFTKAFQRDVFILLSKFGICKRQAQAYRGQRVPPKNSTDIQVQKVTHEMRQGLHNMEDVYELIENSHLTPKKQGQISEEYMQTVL

Compound | Potency [1] | Potency [2] | Potency [3] | outcome [4] | Potency [5] | Potency [6] | Potency [7] | Potency [8] | Potency [9] | Potency [10] | Potency [11] | Potency [12] | Potency [13] | Potency [14] | Potency [15] | Potency [16] | Potency [17] | Potency [18] | PLD induction [4]
CC(Cc1ccc(O)cc1)NCC(O)c1cc(O)cc(O)c1 (stereo unspecified) | inactive | inactive | inactive | inactive | inactive | inactive | 8.41 µM (active) | 10.6 µM (active) | inactive | inactive | inactive | inactive | inactive | inactive | 0.668 µM (active) | inactive |  |  | 
c1ccc2nc(N3CCNCC3)ccc2c1 | inactive | inactive | inactive | inactive | inactive | inactive |  | inactive | inactive | inactive | inactive | 23.7 µM (active) | inactive | inactive |  |  | inactive | inactive | 
ClSC(Cl)(Cl)Cl | inactive | inactive | inactive |  | inactive | inactive | inactive | inactive | inactive | inactive | inactive | inactive | inactive | inactive | inactive | inactive | inactive | inactive | 
O=[N+]([O-])c1ccccc1-c1ccccc1 | inactive | inactive | inactive |  | inactive | inactive | inactive | inactive | inactive | inactive | inactive | inactive | inactive | inactive | inactive |  | inactive | inactive | 
CCCCCCCCCCCCCCn1cc[n+](C)c1 | inactive | 30.7 µM (active) and 34 µM (active) and inactive | 612 nM (active) and 761 nM (active) and inactive |  |  | inactive |  | 19.4 µM (active) and 27 µM (active) | inactive | 122 nM (active) and 42.8 nM (active) | 7.71 µM (active) and 1.7 µM (active) | 30.7 µM (active) and 60.4 µM (active) | 34.4 µM (active) and 34 µM (active) and inactive | inactive | inactive |  | inactive | inactive | 
OCC(Br)CBr (stereo unspecified) | inactive | inactive | inactive |  | inactive | inactive |  | inactive | inactive | inactive | inactive | inactive | inactive | inactive | inactive | inactive | inactive | inactive | 
c1ccc(N=NNc2ccccc2)cc1 | inactive | inactive | inactive |  |  | inactive | inactive | inactive | inactive |  |  |  | inactive | inactive | inactive | inactive |  |  | 
Brc1ccc(Oc2ccc(Br)cc2Br)c(Br)c1 | inactive | inactive | inactive |  |  | inactive |  | inactive | inactive | inactive | inactive |  | inactive |  | inactive | 61.2 µM (active) | inactive |  | 
O=C(N[C@H]1N=C(c2ccccc2F)c2cccc3c2N(CC3)C1=O)c1cc2ccccc2[nH]1 | inactive | inactive |  | inactive | inactive | inactive | inactive | inactive | inactive |  | inactive |  | inactive |  | inactive | inactive | inactive | inactive | 
CCCCC/C=C\C/C=C\C/C=C\C/C=C\CCCC(=O)NCC(=O)O | inactive | inactive |  |  | inactive | inactive | inactive | inactive | inactive | inactive | inactive | 11.9 µM (active) |  | inactive |  |  | inactive |  | 0.136% [at 3.15 µM] (inactive)
CC(Cl)CCl (stereo unspecified) | inactive | inactive | inactive |  |  | inactive | inactive | inactive | inactive | inactive | inactive | inactive | inactive | inactive | inactive | inactive | inactive | inactive | 
ClCBr | inactive | inactive | inactive |  | inactive |  | inactive | inactive | inactive | inactive | inactive |  | inactive | inactive | inactive | inactive |  | inactive | 
CC(C)C(Br)C(=O)NC(N)=O (stereo unspecified) | inactive | inactive |  | inactive | inactive | inactive | inactive | inactive | inactive | inactive | inactive | inactive | inactive | inactive | inactive | inactive | inactive | inactive | 
CC(O)C(=O)[O][Hg][c]1ccccc1 (stereo unspecified) | 12.2 µM (active) | 6.11 µM (active) | 8.63 µM (active) |  | 4.33 µM (active) | 4.33 µM (active) | 0.969 µM (active) | 1.22 µM (active) | inactive | 30.6 nM (active) | 6.86 µM (active) | 4.86 µM (active) | 4.33 µM (active) | inactive | 5.66 µM (active) | 54.5 µM (active) |  |  | 
COP(=S)(OC)Oc1ccc([N+](=O)[O-])c(C)c1 | inactive | inactive | inactive |  | inactive |  |  |  | inactive |  | inactive |  | inactive | inactive |  | inactive | inactive |  | 
